# According to PubChem BioAssay:
# Unmarked numbers belong to inactive results. The rule behind the calls is not given here.
# Assay: fluorescence interference in NS3h assay format, artefact control for HCV NS3 helicase inhibitor project, biochemical, NIH Clinical Collection (AID 743272);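 note: HCV NS3 helicase with a Cy5 labelled single stranded DNA probe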
# Conditions: fluorescence interference counterscreen, hits give low values
compound,measurement,value
CC#C[C@]1(O)CC[C@H]2[C@@H]3CCC4=CC(=O)CCC4=C3[C@@H](c3ccc(N(C)C)cc3)C[C@@]21C,fluorescence ratio,0.97
